{
  "source": "PubChem BioAssay AID1224861",
  "about": "(National Center for Advancing Translational Sciences (NCATS), 2016)",
  "note": "Inconclusive results are not listed. A call without a number means that no potency is given here. Calls of active or inactive are those of the source. The call rests on the fitted dose curve; in most records, active means well fitted cell-killing curve with a large enough effect; inconclusive means small, poorly fitted or top-dose-only effect, or effect the other way; inactive means flat fitted curve, though single readings scatter.",
  "data": [
    {"assay": "Compound cytotoxicity measured by an ATP content assay as a counter-screen for lead compounds in human astrocytes", "details": "human astrocytes viability, ATP luminescence; series mostly up to 46.1 µM", "method_in_brief": "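Cytotoxicity expressed as percent inhibition of cell viability from ATP-dependent luminescence, read after 10 min at room temperature with 1:1 kit reagent. Compound exposure times matched the primary screens, e.g. 6, 24 or 72 h, in cultured human astrocytes.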", "values": [
      {"smiles": "CN1CC(=O)N2C(Cc3c([nH]c4ccccc34)[C@H]2c2ccc3c(c2)OCO3)C1=O", "note": "(some centres undefined)", "Potency": "inactive"},
      {"smiles": "O=C(O)Cc1ccc(-c2ccccc2)cc1", "Potency": "inactive"},
      {"smiles": "Nc1ccc(N=Nc2ccccc2)c(N)n1", "Potency": "inactive"},
      {"smiles": "COc1cc(NC(C)CCCN)c2ncccc2c1", "note": "(centres undefined)", "Potency": "inactive"},
      {"smiles": "CNC1[C@H](O)C(O[C@@H]2C(O)C(O[C@H]3O[C@H]([C@@H](C)NC)CC[C@H]3N)[C@@H](N)C[C@H]2N)OC[C@]1(C)O", "note": "(some centres undefined)", "Potency": "inactive"},
      {"smiles": "Oc1ccc(/C=C/c2cc(O)cc(O)c2)cc1", "Potency": "10.9 µM (active)"},
      {"smiles": "CN1CCN(c2cc3c(nn2)Oc2ccccc2N3C)CC1", "Potency": "inactive"},
      {"smiles": "CCN1CCC(n2cc(CNc3cc(Cl)c4ncc(C#N)c(Nc5ccc(F)c(Cl)c5)c4c3)nn2)CC1", "Potency": "inactive"},
      {"smiles": "COc1cccc2c1C(=O)c1c(O)c3c(c(O)c1C2=O)C[C@@](O)(C(=O)CO)C[C@@H]3O[C@H]1C[C@H](N)[C@H](O[C@@H]2CCCCO2)[C@H](C)O1", "Potency": "inactive"},
      {"smiles": "CS(=O)(=O)c1ccc(-c2cn3ccccc3n2)cc1", "Potency": "8.69 µM (active)"},
      {"smiles": "O=C1c2ccccc2-[n+]2ccc3c([nH]c4ccccc43)c21", "Potency": "4.35 µM (active)"},
      {"smiles": "O=C(O)[C@@H](c1ccc(OCc2ccc3ccccc3n2)cc1)C1CCCC1", "Potency": "inactive"},
      {"smiles": "O=C(O)c1ccccc1NCCc1ccccc1", "Potency": "inactive"},
      {"smiles": "O=c1cc(-c2ccccc2)oc2cc(O)c(O)c(O)c12", "Potency": "inactive"},
      {"smiles": "CC1(C)Cc2c(sc(NC(=S)NC(=O)c3ccccc3)c2C(=O)O)CO1", "Potency": "inactive"},
      {"smiles": "Cc1nc(N)sc1-c1ccnc(Nc2ccc(N3CCOCC3)cc2)n1", "Potency": "inactive"},
      {"smiles": "COc1ccc(-c2cc(=O)c3c(O)cc(O)cc3o2)cc1O", "Potency": "inactive"},
      {"smiles": "O=S(=O)(O)c1ccc2nc(-c3ccccc3)[nH]c2c1", "Potency": "inactive"},
      {"smiles": "CC(C)c1ccc2oc3nc(N)c(C(=O)O)cc3c(=O)c2c1", "Potency": "2.75 µM (active)"}
    ]}
  ]
}
